High-throughput results as filed in PubChem BioAssay.
VDR inhibitor – vitamin D3 receptor (human) inhibition; P11473; VDR-SRC2-3 peptide fluorescence polarization, 2 h; Potency, µM, for the others: max response, negative = inhibition, actives largely listed as inhibitors; hit rate 0.93% among 400,000
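Fluorescence polarization assay measuring small-molecule disruption of VDR binding to the coregulator peptide SRC2-3. Compounds were pin-transferred (23 nl) into the reagent mix and incubated 2 h at room temperature before reading.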
Tau fluor counter – counter-screen for tau fibril formation inhibitors; hit rate 0.93% among 280,000; tau K18 P301L Alexa594 fluorescence, heparin fibrillization; Potency, µM (doses to about 57.7 µM), for inactives: top-dose activity change, negative = decrease; further: nearly all actives have a fitted effect of over 55% in size
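Human tau K18 P301L (15 uM unlabeled, 0.24 uM Alexa 594-labeled) in 100 mM sodium acetate pH 7 with 20 uM heparin, 6 hr at 37 C. ThT 30 uM added, 1 hr ambient; Alexa 594 FP and total fluorescence read at 555/632 nm.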
PLK1 PBD block – PLK1 (human) polo-box domain binding inhibition; Plk1 PBD binding of FITC phosphopeptide, fluorescence polarization; Potency, µM, without a hit: max response, negative = inhibition, hits mostly inhibitors; hit rate 2.8% among 360,000; further: series mostly up to about 57 µM; nearly all actives have a fitted effect of over 65% in size
Target sequence (P53350 whole entry, looked up, the tested form may be a part): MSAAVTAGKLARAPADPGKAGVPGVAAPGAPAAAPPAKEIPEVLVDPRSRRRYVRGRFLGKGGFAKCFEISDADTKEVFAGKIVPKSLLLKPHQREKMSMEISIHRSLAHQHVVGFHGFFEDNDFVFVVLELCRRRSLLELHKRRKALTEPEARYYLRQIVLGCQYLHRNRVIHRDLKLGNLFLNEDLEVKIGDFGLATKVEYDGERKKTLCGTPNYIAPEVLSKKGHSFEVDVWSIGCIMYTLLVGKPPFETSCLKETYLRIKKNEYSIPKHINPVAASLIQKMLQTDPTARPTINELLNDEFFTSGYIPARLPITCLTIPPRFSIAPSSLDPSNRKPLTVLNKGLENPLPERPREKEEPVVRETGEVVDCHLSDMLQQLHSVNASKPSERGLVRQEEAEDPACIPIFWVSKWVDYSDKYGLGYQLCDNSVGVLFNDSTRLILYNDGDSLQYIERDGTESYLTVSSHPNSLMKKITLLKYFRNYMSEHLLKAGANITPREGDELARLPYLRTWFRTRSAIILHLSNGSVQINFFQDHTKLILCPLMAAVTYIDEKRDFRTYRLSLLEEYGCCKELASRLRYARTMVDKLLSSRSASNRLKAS
Tau FP inhib – tau fibrillization inhibition (FP) | K18 P301L tau heparin fibrillization, Alexa594 FP, 6 h | AID 1468 | hit rate 0.39% among 280,000 | Potency, µM (series often up to 57.7 µM), for inactives: top-dose activity, negative = inhibition, hits mostly inhibitors; further: nearly all actives have a fitted effect of over 55% in size
Target sequence (P10636 561-689 P618L limits assumed): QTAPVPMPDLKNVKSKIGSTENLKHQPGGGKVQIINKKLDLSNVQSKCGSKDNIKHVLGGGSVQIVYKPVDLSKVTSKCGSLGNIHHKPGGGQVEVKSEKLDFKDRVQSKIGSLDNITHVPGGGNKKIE
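K18 P301L tau (15 uM unlabeled/0.24 uM Alexa 594-labeled, final) + compound + heparin 20 uM final; 100 mM NaOAc pH 7; 6 hr 37 C; ThT 30 uM final added, 1 hr RT; FP ex 555/em 632 nm.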
Tau fibril ThT – inhibitors of human tau fibril formation, thioflavin T binding; P10636; recombinant tau K18 P301L (four-repeat tau fragment), heparin-induced fibrillization, ThT fluorescence; Potency, µM (series often up to 57.4 µM), for the others: at the top dose activity, negative = inhibition, usual class: inhibitors; hit rate 2.1% among 270,000; AID 1460; further: nearly all actives have a fitted effect of over 55% in size
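In this qHTS, human K18 P301L tau is incubated with compound and heparin for 6 hr at 37 C, and Thioflavin T fluorescence then reports fibril load.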
Sfp inh – inhibitors of Bacillus subtilis Sfp phosphopantetheinyl transferase; Q9F4F7; Biochemical Sfp PPTase activity, qHTS; Potency, µM, inactives show largest response in the series, negative = inhibition, actives largely listed as inhibitors; hit rate 3.5% among 310,000;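 further: the enzyme is Sfp with the accession as filed and its product quenches rhodamine fluorescence; 0% = enzyme reaction without inhibitor and -100% = no enzyme wells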
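Buffer: 50 mM Hepes-Na pH 7.6, 10 mM MgCl2, 0.01% Nonidet P-40, 0.01% BSA. Enzyme 15 nM, pre-exposed to compound 15 min; substrates then added and fluorescence change tracked over 30 min.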
An asterisk follows results filed as active; [ ] = another dose, or the depositor's remark. In the library only some 6% were active in any assay of this set; here they are far more common. The call rests on the fitted dose curve; in most records, active means well fitted curve in the direction sought with a large enough effect; inconclusive means small, poorly fitted or top-dose-only effect, or another doubt; inactive means no such curve, though single readings can be large; an effect the other way counts as inactive or inconclusive. Unless noted, on the % scale 0 is the no-effect control and ±100 the full control effect; potency means the concentration at half of the fitted maximal effect.

What do the screens show for `O=S(=O)(Nc1nc2ccccc2nc1Nc1ccc2c(c1)OCO2)c1ccc(F)cc1`?
VDR inhibitor: -8%; Tau fluor counter: -24%; PLK1 PBD block: inconclusive; Tau FP inhib: 10%; Tau fibril ThT: inconclusive; Sfp inh: 22%

What do the screens show for `O=S(=O)(c1ccc(N2CCC(c3ccc(Cl)cc3)=N2)cc1)N(CCO)CCO`?
VDR inhibitor: 3%; Tau fluor counter: -29%; PLK1 PBD block: 30µM*; Tau FP inhib: 20%; Tau fibril ThT: inconclusive; Sfp inh: inconclusive

Results for CCCCN(CC)Cc1ccc(CNC(=S)Nc2c(C)cc(C)cc2C)o1 ?
VDR inhibitor: -6%; Tau fluor counter: -7%; PLK1 PBD block: 13µM*; Tau FP inhib: -8%; Tau fibril ThT: -7%; Sfp inh: 45µM*

What do the screens show for `O=C(Nc1ccc(N2CCCC2)cc1)c1ccc(Br)o1`?
VDR inhibitor: -3%; Tau fluor counter: inconclusive; PLK1 PBD block: -2%; Tau FP inhib: 8%; Tau fibril ThT: 8.9µM*; Sfp inh: inconclusive

How did NS(=O)(=O)c1cc([C@@]2(O)NC(=O)c3ccccc32)ccc1Cl do in these assays?
VDR inhibitor: -3%; Sfp inh: 15%

What do the screens show for `CC(C)NC(=O)N(C)C[C@H]1Oc2c(NC(=O)Cc3ccccc3)cccc2C(=O)N([C@H](C)CO)C[C@@H]1C`?
VDR inhibitor: inconclusive; PLK1 PBD block: 27µM*

What do the screens show for `CCCC[C@@H]1C[C@H]1C(NC(=O)c1ccco1)c1ccc(Cl)cc1` (stereo partly drawn)?
Tau fluor counter: -16%; Tau FP inhib: 6%; Tau fibril ThT: inconclusive; Sfp inh: 5%

Results for O=C(NCc1ccc(Cl)cc1)c1ccc2nc[nH]c2c1 ?
VDR inhibitor: inconclusive; Tau fluor counter: 3%; PLK1 PBD block: 30µM*; Tau FP inhib: -7%; Tau fibril ThT: 7%; Sfp inh: 3%

What do the screens show for `COc1cccc(CNC(=O)[C@@H]2CCCN2C(=O)[C@@H]2CCCN2S(=O)(=O)c2ccc(OC)c(C)c2)c1`?
PLK1 PBD block: 0%

Results for O=C1NN(c2ccccc2)C(=O)/C1=C/c1ccc(Sc2cccc3ccccc23)o1 ?
VDR inhibitor: inconclusive; Tau fluor counter: 14µM*[quencher]; PLK1 PBD block: 12µM*; Tau FP inhib: inconclusive; Tau fibril ThT: 13µM*; Sfp inh: inconclusive

How did CC(C)c1ccc(NC(=O)CN2C(=O)COc3ccc(S(=O)(=O)N4CCCCCC4)cc32)cc1 do in these assays?
VDR inhibitor: 9%; Tau fluor counter: -25%; Tau FP inhib: -10%; Tau fibril ThT: 6%

Results for COc1ccc(NC(=O)Cn2c(=O)c3cccn3c3ccccc32)cc1 ?
VDR inhibitor: 7%; Tau fluor counter: inconclusive; Tau FP inhib: 18µM*; Tau fibril ThT: -9%

Results for Cc1cnc(CNc2ncncc2-c2ccc(N(C)C)cc2)cn1 ?
VDR inhibitor: inconclusive; Sfp inh: 79µM*

How did Cc1ccccc1CN1CCN(CC(=O)NCc2ccccc2Cl)C1=O do in these assays?
VDR inhibitor: 5%; Tau fluor counter: -1%; Tau FP inhib: -2%; Tau fibril ThT: 0%

Results for COCCNC(=O)c1ccc(N2CC3CC(C2)c2cccc(=O)n2C3)c(NC(=O)c2ccc(C(C)(C)C)cc2)c1 (stereo not drawn) ?
PLK1 PBD block: 0%

Results for CN(C)c1ccc(NC(=O)CSc2nc(N)c(C(=O)Nc3ccc(N(C)C)cc3)s2)cc1 ?
VDR inhibitor: inconclusive; Tau fluor counter: 13µM*[quencher]; PLK1 PBD block: -14%; Tau FP inhib: 13%; Tau fibril ThT: 2.5µM*; Sfp inh: -8%

What do the screens show for `OC[C@@H]1CN(Cc2cccnc2)C[C@H](n2cnc3c(N4CCN(c5ccccc5)CC4)ncnc32)O1`?
PLK1 PBD block: -8%

What do the screens show for `CC1(C(=O)NCCc2ccccc2)Cc2c(-c3ccc(C(N)=O)cc3)ccnc2O1` (stereo not drawn)?
PLK1 PBD block: 1%

Results for Cn1cc(C2=C(c3cn(CCCSC(=N)N)c4ccccc34)C(=O)NC2=O)c2ccccc21 ?
VDR inhibitor: -5%; Tau fluor counter: 13µM*[quencher]; Tau FP inhib: inconclusive; Tau fibril ThT: 3.2µM*; Sfp inh: 50µM*

What do the screens show for `Cc1ccc(C(=O)Sc2cccccc2=O)cc1`?
VDR inhibitor: 20µM*; PLK1 PBD block: 2.7µM*; Sfp inh: 50µM*

What do the screens show for `COc1cc(OC)c(OC)cc1CN1CCN(Cc2ccc(SC)cc2)CC1`?
VDR inhibitor: -3%; Tau fluor counter: -6%; PLK1 PBD block: -9%; Tau FP inhib: 1%; Tau fibril ThT: -4%; Sfp inh: inconclusive

What do the screens show for `CCOC(=O)[C@@H](C)N(Cc1ccc(OC)cc1)S(=O)(=O)N(Cc1ccccc1)[C@H](C(=O)OC)C(C)C`?
VDR inhibitor: -12%; PLK1 PBD block: -3%

How did O=C(Nc1nnc([C@@H]2C[C@H](O)[C@@H](CO)O2)s1)c1cccc(OC(F)(F)F)c1 do in these assays?
PLK1 PBD block: -7%

Results for O=C(CCc1ccc(Oc2cc([N+](=O)[O-])cc([N+](=O)[O-])c2)cc1)N1CCCCCC1 ?
VDR inhibitor: inconclusive; Tau fluor counter: -25%; PLK1 PBD block: -12%; Tau FP inhib: 0%; Tau fibril ThT: inconclusive; Sfp inh: 18µM*

What do the screens show for `Cc1nn(CC(=O)NCc2ccccc2)c(=O)c2cccn12`?
VDR inhibitor: 2%; PLK1 PBD block: 2%; Sfp inh: 17%

What do the screens show for `CCCCNC(=O)c1sc(=S)n2c1[nH]c(=O)c1ccccc12`?
VDR inhibitor: inconclusive; Tau fluor counter: inconclusive; PLK1 PBD block: 27µM*; Tau FP inhib: inconclusive; Tau fibril ThT: 16µM*; Sfp inh: -5%

What do the screens show for `COc1cc(/C=N/NC(=O)c2nonc2C)ccc1O`?
VDR inhibitor: 1%; Tau fluor counter: 4%; PLK1 PBD block: 6%; Tau FP inhib: 8%; Tau fibril ThT: -9%; Sfp inh: 13%

What do the screens show for `COc1ccc(Cl)cc1NC(=O)CSC1=Nc2ccccc2C2=NC(CC(=O)NCc3cccs3)C(=O)N12` (stereo not drawn)?
VDR inhibitor: 5%; Tau fluor counter: -22%; Tau FP inhib: inconclusive; Tau fibril ThT: inconclusive

What do the screens show for `COc1cc2c3cc1OCc1c(O)c(OC)cc4c1C(Cc1ccc(cc1)Oc1cc(ccc1O)CC3N(C)CC2)N(C)CC4` (stereo not drawn)?
VDR inhibitor: 10%; Sfp inh: 9%

What do the screens show for `O=C(CCl)c1ccc2c(c1)CCN2C(=O)C1CCCCC1`?
VDR inhibitor: 45µM*; Tau fluor counter: -3%; PLK1 PBD block: 0.75µM*; Tau FP inhib: 11%; Tau fibril ThT: inconclusive; Sfp inh: 4%

Results for C=C(C)COc1ccc(-c2[nH]ncc2Oc2ccccc2OCC)c(O)c1 ?
VDR inhibitor: 14%; Tau fluor counter: 4µM*[quencher]; PLK1 PBD block: -5%; Tau FP inhib: inconclusive; Tau fibril ThT: inconclusive; Sfp inh: 2%

How did CCC(C)(C)NC(=O)CN(C(=O)CCC(=O)Nc1cc(C)ccn1)c1ccc2c(c1)OCO2 do in these assays?
VDR inhibitor: 21%; Tau fluor counter: -9%; PLK1 PBD block: 0%; Tau FP inhib: 1%; Tau fibril ThT: -14%; Sfp inh: 5%

How did CC(Cl)C(=O)NNC(=O)CNS(=O)(=O)c1ccccc1 (stereo not drawn) do in these assays?
VDR inhibitor: -6%; Tau fluor counter: 10%[2.34 µM]; PLK1 PBD block: 27µM*; Tau FP inhib: 2%[2.34 µM]; Tau fibril ThT: -4%; Sfp inh: 6%
